Reference: the supplement of paper PMC7411054

Legend:
Test in all cases: phenotypically active (imaging signature differs from DMSO and reproducible) at any of 0.3-9 uM (binary (1 = active, 0 = inactive)); higher = active
Settings in all cases: treatment time: 24 h
[1] = tested on: A549-ACTB-RAB5A
Outline: (§1)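 Four wells per concentration (0.3, 1, 3 or 9 µM) were treated for 24 h in each of fifteen gene-edited reporter lines from A549, HepG2 and WPMY1 cells, then imaged live. After normalising live-cell features to solvent control wells, deviation was defined as ≥3 of 4 wells lying past the 95th percentile of control Euclidean distances. Reproducibility was defined as a median replicate Pearson correlation above the 95th percentile of non-replicates. Both had to hold for phenotypic activity.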

[2] = tested on: A549-CANX-COX4
Outline: as §1

[3] = tested on: A549-GM130-SQSTM1
Outline: as §1

[4] = tested on: A549-TP53BP1-CLTA
Outline: as §1

[5] = tested on: A549-TUBA1B-RELA
Outline: as §1

[6] = tested on: HepG2-ACTB-RAB5A
Outline: as §1

[7] = tested on: HepG2-CANX-COX4
Outline: as §1

[8] = tested on: HepG2-GM130-SQSTM1
Outline: as §1

[9] = tested on: HepG2-TP53BP1-CLTA
Outline: as §1

[10] = tested on: HepG2-TUBA1B-RELA
Outline: as §1

[11] = tested on: WPMY1-ACTB-RAB5A
Outline: as §1

[12] = tested on: WPMY1-CANX-COX4
Outline: as §1

[13] = tested on: WPMY1-GM130-SQSTM1
Outline: as §1

[14] = tested on: WPMY1-TP53BP1-CLTA
Outline: as §1

[15] = tested on: WPMY1-TUBA1B-RELA
Outline: as §1

Measured: phenotypically active

CC[N+](C)(CC)CCOC(=O)C1c2ccccc2Oc2ccccc21 [methantheline]
inactive: [1] 0 | [2] 0 | [3] 0 | [4] 0 | [5] 0 | [6] 0 | [7] 0 | [8] 0 | [9] 0 | [10] 0 | [11] 0 | [12] 0 | [13] 0 | [14] 0 | [15] 0

CC(C(=O)O)c1cccc(C(=O)c2ccccc2)c1 (stereo not given) [ketoprofen]
inactive: [1] 0 | [2] 0 | [3] 0 | [4] 0 | [5] 0 | [6] 0 | [7] 0 | [8] 0 | [9] 0 | [10] 0 | [11] 0 | [12] 0 | [13] 0 | [14] 0 | [15] 0

O=C(O)CCNC(=O)c1ccc(/N=N/c2ccc(O)c(C(=O)O)c2)cc1 [balsalazide]
inactive: [1] 0 | [2] 0 | [3] 0 | [4] 0 | [5] 0 | [6] 0 | [7] 0 | [8] 0 | [9] 0 | [10] 0 | [11] 0 | [12] 0 | [13] 0 | [14] 0 | [15] 0

NCCCC[C@H](N[C@@H](CCc1ccccc1)C(=O)O)C(=O)N1CCC[C@H]1C(=O)O [lisinopril]
inactive: [1] 0 | [2] 0 | [3] 0 | [4] 0 | [5] 0 | [6] 0 | [7] 0 | [8] 0 | [9] 0 | [10] 0 | [11] 0 | [12] 0 | [13] 0 | [14] 0 | [15] 0

O=C(NCc1ccccn1)Nc1nnc(-c2ccco2)o1
inactive: [1] 0 | [2] 0 | [3] 0 | [4] 0 | [5] 0 | [6] 0 | [7] 0 | [8] 0 | [9] 0 | [10] 0 | [11] 0 | [12] 0 | [13] 0 | [14] 0 | [15] 0

NC(=O)c1cccc(-c2cccc(OC(=O)NC3CCCCC3)c2)c1
inactive: [1] 0 | [2] 0 | [3] 0 | [4] 0 | [5] 0 | [6] 0 | [7] 0 | [8] 0 | [9] 0 | [10] 0 | [11] 0 | [12] 0 | [13] 0 | [14] 0 | [15] 0

Cc1occc(=O)c1O [3-hydroxy-2-methyl-4-pyrone]
inactive: [1] 0 | [2] 0 | [3] 0 | [4] 0 | [5] 0 | [6] 0 | [7] 0 | [8] 0 | [9] 0 | [10] 0 | [11] 0 | [12] 0 | [13] 0 | [14] 0 | [15] 0

CC(=O)NCCCS(=O)(=O)O [acamprosate]
inactive: [1] 0 | [2] 0 | [3] 0 | [4] 0 | [5] 0 | [6] 0 | [7] 0 | [8] 0 | [9] 0 | [10] 0 | [11] 0 | [12] 0 | [13] 0 | [14] 0 | [15] 0

O=C(O)c1cc(=O)c(O)c(C(=O)O)o1 [Meconic acid]
inactive: [1] 0 | [2] 0 | [3] 0 | [4] 0 | [5] 0 | [6] 0 | [7] 0 | [8] 0 | [9] 0 | [10] 0 | [11] 0 | [12] 0 | [13] 0 | [14] 0 | [15] 0

CNCC[C@@H](Oc1ccccc1C)c1ccccc1 [atomoxetine]
inactive: [1] 0 | [2] 0 | [3] 0 | [4] 0 | [5] 0 | [6] 0 | [7] 0 | [8] 0 | [9] 0 | [10] 0 | [11] 0 | [12] 0 | [13] 0 | [14] 0 | [15] 0

O=C(Nc1c(Cl)cncc1Cl)c1ccc(OC(F)F)c(OCC2CC2)c1 [roflumilast]
inactive: [1] 0 | [2] 0 | [3] 0 | [4] 0 | [5] 0 | [6] 0 | [7] 0 | [8] 0 | [9] 0 | [10] 0 | [11] 0 | [12] 0 | [13] 0 | [14] 0 | [15] 0

O=C(O)c1ccc(O)c2ncccc12
inactive: [1] 0 | [2] 0 | [3] 0 | [4] 0 | [5] 0 | [6] 0 | [7] 0 | [8] 0 | [9] 0 | [10] 0 | [11] 0 | [12] 0 | [13] 0 | [14] 0 | [15] 0
